Screens from PubChem BioAssay.
Sampled rows, rich in hits. Any-hit rate of the full collection: about 22%.
E-sel TNF inh – blocks E-selectin expression induced by TNF alpha; HUVEC TNFa-induced E-selectin immunofluorescence, high content; inhibition, % at 2 µM; actives 0.71% (n = 120,000);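 active = inhibition above the batch mean plus 3 SD, and confirmed as a hit on visual image review, cut at about 43% in these data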;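 also: 0% = TNF-stimulated DMSO wells and 100% = unstimulated control wells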
CYP2C9 activ – activators of human CYP2C9; activation factor at 5 µM; actives 1.4% (n = 96,000); recombinant CYP2C9, luciferin-H conversion, luminescence; hits give high values; factor 1 = untreated enzyme, 0 = blocked; AID 1024;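 active = activation factor of 2 or more for CYP2C9 at a 5 µM dose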;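 also: 0 = sulfaphenazole-blocked wells and 1 = vehicle-only wells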
Target sequence (P11712 whole entry, looked up): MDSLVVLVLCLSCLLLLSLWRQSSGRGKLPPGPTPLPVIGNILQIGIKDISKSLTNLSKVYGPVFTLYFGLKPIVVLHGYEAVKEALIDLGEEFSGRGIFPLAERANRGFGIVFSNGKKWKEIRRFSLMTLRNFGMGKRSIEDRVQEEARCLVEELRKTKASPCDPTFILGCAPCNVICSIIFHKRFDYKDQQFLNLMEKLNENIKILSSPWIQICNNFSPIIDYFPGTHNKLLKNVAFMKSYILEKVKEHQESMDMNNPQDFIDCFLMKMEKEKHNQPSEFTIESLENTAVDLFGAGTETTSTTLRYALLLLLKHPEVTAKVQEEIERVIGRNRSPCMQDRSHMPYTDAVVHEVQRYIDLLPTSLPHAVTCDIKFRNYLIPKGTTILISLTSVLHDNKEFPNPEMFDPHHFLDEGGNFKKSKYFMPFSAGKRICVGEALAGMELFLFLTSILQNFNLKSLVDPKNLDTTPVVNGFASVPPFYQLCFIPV
CYP2C19 act – increases human CYP2C19 enzyme activity; recombinant CYP2C19, luciferin-H EGE luminescence; hits give high values; 0 = fully inhibited enzyme, 1 = untreated enzyme; activation factor at 5 µM; 96,000 tested, under 10 active;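 active = activation factor of at least 2 at 5 µM in the primary screen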;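 also: 0 = wells with 2.5 mM tranylcypromine and 1 = vehicle-only wells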
CYP2C9 inhib – blocks human cytochrome P450 2C9. AID 777. inhibition, % at 5 µM. P11712. CYP2C9 Supersomes, luciferin-H conversion, luminescence. actives 20% (n = 96,000);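 active = blocking of liver enzyme CYP2C9 beyond about 50% at 5 µM, limit read from the data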
CYP2C19 inhib – human CYP2C19 inhibition; P33261; CYP2C19 Supersomes, luciferin-H EGE luminescence, 30 min; inhibition, % at 5 µM; actives 21% (n = 96,000); AID 778;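 active = CYP2C19 inhibition above a set limit at 5 µM in the primary screen, cut at about 50% in these data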;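 also: plate controls were negative control wells for no effect and 2.5 mM tranylcypromine positive control for full effect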
F-actin modifier – modifiers of cytoskeleton assembly; HUVEC TNFa F-actin phalloidin imaging, high content; inhibition, % at 2 µM; actives 0.18% (n = 91,000);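 active = inhibition above the batch mean plus 3 SD and confirmed as a hit by visual image inspection, cut at about 30% in these data, passing the limit was not always enough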
* marks the source's active call; other numbers are inactive results; x = no result shown.

SMILES	E-sel TNF inh	CYP2C9 activ	CYP2C19 act	CYP2C9 inhib	CYP2C19 inhib	F-actin modifier
CC(=O)N1CCCc2cc(S(=O)(=O)CCC(=O)N3CCN(c4cccc(C)c4)C(C)C3)ccc21 (stereo not drawn)	-14	0.8	0.4	19	58*	2
O=C(CSc1nnc(-c2ccc(O)cc2)n1Cc1ccco1)c1cccs1	x	0.2	0.3	78*	65*	7
COc1cc(NS(=O)(=O)c2ccc(C)cc2C)cc(OC)c1OC	2	0.3	0.5	67*	48	8
CCS(=O)(=O)Nc1ccc2[nH]c(=O)[nH]c2c1	16	x	x	x	x	x
CC(C)(CS(=O)(=O)[O-])NC(=O)CC[N+](C)(C)CCO	3	1.1	1.1	-8	-13	16
N#CC(c1ccc(O)cc1)N1CCOCC1 (stereo not drawn)	15	x	x	x	x	x
COc1ccc(C2C(C#N)=C(N)Oc3n[nH]c(C)c32)cc1CSc1ccccn1 (stereo not drawn)	-11	0.7	0.7	32	32	2
COc1ccc(N2C(=O)C3CCCN3C2c2cc(OC)c(OC)c(OC)c2)cc1 (stereo not drawn)	9	0.6	0.7	36	29	14
c1ccc(Cn2nnc3cnccc32)cc1	-53	0.7	0.7	29	26	x
O=C(COc1ccc(Cl)cc1Cl)NCc1ccncc1	-7	0	0	95*	100*	6
O=C(OCCN1C(=O)c2ccccc2C1=O)c1ccccc1	-9	x	x	x	x	x
CC(C)OC(=O)CSc1nnc(-c2cnccn2)n1Cc1ccco1	10	0.7	1.1	25	-12	6
O=C(CC1SC(=NCC2CCCO2)NC1=O)Nc1cccc2ccccc12 (stereo not drawn)	-14	x	x	x	x	x
O=C(C1CCN(S(=O)(=O)c2cccc3cccnc23)CC1)N1CCn2c1nc1ccccc12	x	1.4	0.6	-39	40	-7
Cc1cc(C)c(S(=O)(=O)O)c(C)n1	x	0.9	0.9	7	10	21
O=S1(=O)CCC(NCC2CCCO2)C1 (stereo not drawn)	2	1.1	1	-8	-2	-9
COc1cc2[nH]c(=O)n(CCC(=O)N3CCN(Cc4ccc5c(c4)OCO5)CC3)c(=O)c2cc1OC	-9	x	x	x	x	x
CCOc1cccc(C(=O)N2CCCCC2c2cccnc2)c1 (stereo not drawn)	9	2.1*	0.6	-108	43	4
Cc1[nH]nc2c1C(c1ccc3c(c1)OCO3)C(C#N)=C(N)O2 (stereo not drawn)	-11	0.4	0.4	57*	60*	-18
COc1ccccc1NC(=O)C1=C(C)NC(SCC(=O)c2ccccc2)=C(C#N)C1c1ccco1 (stereo not drawn)	-15	0.2	0.5	78*	55*	23
Cc1ccc(S(=O)(=O)NC2CCOC(C)(C)C2)cc1 (stereo not drawn)	-4	0.9	0.8	15	24	11
CCOC(=O)N1CCC(c2cc(=O)n3[nH]ccc3n2)CC1	x	0.4	1	59*	-4	-1
CN1CC[n+]2cnc3ccccc3c21	-19	1.2	1.2	-16	-23	x
COc1cccc(-n2nnnc2SCC(=O)c2cc(OC)ccc2OC)c1	-36	0.8	0.9	23	11	x
Cn1cccc1CNCc1ccccc1Cl	-64	1	0.6	2	38	15
SMILES	E-sel TNF inh	CYP2C9 activ	CYP2C19 act	CYP2C9 inhib	CYP2C19 inhib	F-actin modifier
CCOC(=O)CSc1nnc(CSc2nc3sc4c(c3c(=O)[nH]2)CCC4)n1-c1ccccc1	26	0.4	0.7	57*	27	-3
O=C(OCCCCN1C(=O)c2ccccc2C1=O)c1ccc(Br)o1	-6	0.4	0.5	55*	49	13
CC(C)NC(=O)Cn1c(SCC(=O)N2CCCc3ccccc32)nc2ccccc21	-9	0.2	0.4	85*	58*	-11
O=C(NC(=O)c1cccc(F)c1)OC[C@@H]1CCCN2CCCC[C@H]12	x	1	0.9	-3	14	-8
O=C(COc1ccc(Cl)cc1)Nc1ccc(Cl)cn1	x	0.8	0.3	20	68*	7
O=C(Oc1ccccc1N1C(=O)C2CC=CCC2C1=O)c1ccc(Br)cc1 (stereo not drawn)	78*	x	x	x	x	x
CCOc1ccc2ccccc2c1/C=N/n1cncn1	7	0.4	0.5	58*	49	-16
CC(C)c1c(O)nc(SCC(=O)N2CCOCC2)[nH]c1=O	-6	0.9	1	5	-3	11
COc1ccc(C(=O)NCCn2cc(SCC(=O)NCc3ccco3)c3ccccc32)cc1	x	0.1	0	85*	96*	30
Cc1ccc(-c2nc(C3CCCN(S(=O)(=O)c4ccc(C)cc4)C3)no2)cc1 (stereo not drawn)	x	0.4	0.4	57*	58*	x
COc1ccccc1NC(=O)N(Cc1ccccc1)C1=NCC(C)S1 (stereo not drawn)	x	0.3	1	73*	3	18
CC(CC(=O)Nc1cccc(Cl)c1)c1ccccc1 (stereo not drawn)	6	x	x	x	x	x
CCOC(=O)c1c(NC(=O)COC)sc2c1CCCC2	53*	0.4	0.8	58*	16	-2
O=C(CSc1nnc(-c2ccccc2)o1)NC1CCCCC1	26	0.5	0.2	48	83*	2
O=c1ccc(Oc2nc(N3CCCCC3)nc(N3CCCCC3)n2)n[nH]1	x	1.2	1	-15	0	-1
CCc1ccc2oc(=O)cc(CN(C)Cc3ccccc3)c2c1	22	0.8	1	16	5	-8
COc1ccc(NCC(=O)Nc2ccc(C#N)cc2)cc1Cl	-4	0.3	0.3	69*	69*	-2
Cc1nc2ccccc2c(=O)n1N	x	0	0.2	97*	77*	10
Cc1cc(N2C(=O)C(O)=C(C(=O)c3ccco3)C2c2cccnc2)no1 (stereo not drawn)	x	0.9	1	8	-1	11
Cc1noc(C(=O)Nc2cccnc2)c1Cl	x	1.1	1	-8	-1	-7
CCOC(=O)N1CCN(S(=O)(=O)c2ccc(OCC)c(C)c2)CC1	4	1.7	0	-66	96*	-18
O=S(=O)(c1cccc(-c2nnc(-c3cccnc3)o2)c1)N1CCCCC1	x	x	x	x	x	-4
CC(Sc1nc(O)c(-c2ccccc2)c(=O)[nH]1)C(=O)Nc1ccc(Cl)cc1 (stereo not drawn)	-2	x	x	x	x	x
O=C(CN1CC(c2ccccc2)CC1=O)Nc1ccc2c(c1)OCO2 (stereo not drawn)	-2	x	x	x	x	x
COc1ccc(C(C(=O)NC2CCCCC2)N(Cc2ccco2)C(=O)CNC(=O)c2ccco2)cc1 (stereo not drawn)	-1	x	x	x	x	16
Cn1nc(C(F)(F)F)c(/C=N/OC(=O)c2ccccc2Cl)c1SCc1ccc(Cl)cc1	-12	0.2	0.5	77*	54*	x
CCn1c(SCC(=O)Nc2ccc3c(c2)OCO3)nc2c(c1=O)SC(C)C2 (stereo not drawn)	x	0.2	0.3	84*	69*	10
C/C(=N\NC(=O)C(NC(=O)c1ccccc1)C(C)C)c1ccccc1 (stereo not drawn)	-1	1	0.7	-4	32	-13
Cn1cccc1/C=C1\CCC/C(=C\c2cccn2C)C1=O	-10	1.4	0.6	-42	39	0
